Rows were chosen to be rich in hits. Some 7.7% of all compounds tested hit in one or more screens of this group.
RE007 growth inh: less growth of the S. pombe RE007 Vpr strain; Potency, µM (titrated, usually from 92.2 µM), for inactives: at the highest dose activity change, negative = less growth, usual class: inhibitors; S. pombe RE007 Vpr strain, BacTiter-Glo ATP luminescence, 24 h; hit rate 0.21% among 360,000; AID 651644; active = well fitted falling curve with a large enough effect; inconclusive = small, poorly fitted or top-dose-only effect; inactive = no such curve, though single readings can be large or run the other way; also: potency is read from the fitted curve at half-maximal effect; nearly all actives have a fitted effect of over 50% in size
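Fission yeast strain RE007, carrying one chromosomally integrated HIV-1 vpr copy, was seeded at OD 0.01 in PMG+AL medium with 23 nL pinned compound. After 24 h at 30 °C and 99% humidity, viability was read by BacTiter-Glo luminescence.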
HCMV inh: blocks human cytomegalovirus replication; hit rate 4.5% among 410,000; HFF cells, HCMV-luciferase reporter, 72 h; stronger effect = lower value; AID 1259415; activity change, negative = inhibition, % at 57.5 µM; in the data active = activity change below about -60%; inconclusive = no clear call, values can overlap the other calls; inactive = above about -39%
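Human foreskin fibroblasts infected with luciferase-reporter HCMV at MOI 1 PFU/cell, compounds at two doses. Luciferase measured 72 h post infection; normalized to buffer-only basal and Salinomycin (10uM) controls.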
FMDV inh: blocks foot and mouth disease virus; FMDV antiviral cell-based qHTS; Potency, µM (series often up to 57.9 µM), for the others: at the highest dose activity change, negative = inhibition, hits mostly inhibitors; hit rate 1.2% among 410,000; AID 1159524; calls by dose curve; tested in HEK293T cells; also: read-out not given here; potency is read from the fitted curve at half-maximal effect; nearly all actives have a fitted effect of over 45% in size
Giardia FBPA inh: inhibitors of Giardia lamblia fructose-1,6-bisphosphate aldolase | purified Giardia FBPA | Potency, µM (series often up to 59.6 µM), inactives show at the highest dose activity, negative = inhibition, most hits filed as inhibitors | hit rate 0.71% among 290,000 | AID 2451; also: potency is read from the fitted curve at half-maximal effect; nearly all actives have a fitted effect of over 55% in size
Target sequence (A8B2U2 whole entry, looked up): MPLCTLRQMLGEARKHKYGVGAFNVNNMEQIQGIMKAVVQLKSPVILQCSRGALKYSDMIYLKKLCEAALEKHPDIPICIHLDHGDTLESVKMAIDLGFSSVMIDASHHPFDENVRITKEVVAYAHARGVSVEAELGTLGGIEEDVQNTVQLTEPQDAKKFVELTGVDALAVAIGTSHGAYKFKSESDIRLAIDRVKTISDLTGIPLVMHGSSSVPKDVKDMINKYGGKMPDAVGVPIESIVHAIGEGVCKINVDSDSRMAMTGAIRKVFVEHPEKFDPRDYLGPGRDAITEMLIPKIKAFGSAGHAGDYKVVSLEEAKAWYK
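Giardia FBPA (40 nM reagent) was preincubated 10 min at RT with compound (up to 57.5 uM final), then substrate plus GAPDH/TPI/NAD/arsenate coupling system with diaphorase/resazurin was added; resorufin fluorescence (525/598 nm) was read after 20 min.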
TbPYK inhibitor: blocks Trypanosoma brucei pyruvate kinase; Potency, µM (titrated, usually from 76.8 µM), without a hit: at the top dose activity, negative = inhibition, most hits filed as inhibitors; hit rate 0.12% among 410,000; Q57TT1; TbPYK enzyme, Kinase-Glo Plus ATP luminescence, 45 min; AID 624173; also: potency is read from the fitted curve at half-maximal effect; nearly all actives have a fitted effect of over 50% in size
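Glycolytic pyruvate kinase of T. brucei was incubated with substrate, test compound and 130 uM ADP for 45 minutes at room temperature. Luminescent Kinase-Glo Plus signal was measured after 10 minutes.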
Sm TGR block: inhibitors of Schistosoma mansoni thioredoxin glutathione reductase | Potency, µM (doses to about 114 µM), for the others: top-dose activity change, negative = inhibition, usual class: inhibitors | Q962Y6 | purified TGR, DTNB reduction, TNB absorbance 405 nm | hit rate 3% among 360,000; also: potency is read from the fitted curve at half-maximal effect; nearly all actives have a fitted effect of over 60% in size
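TGR 20 nM + NADPH 100 uM (dispensed conc.), cpd preinc 15 min RT; start with NADPH (500 uM addition) then DTNB (15 mM addition). Kinetic TNB absorbance, 405 nm filter. Four-parameter Hill fit across titration.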
* marks the source's active call; other numbers are inactive results; ? = inconclusive; . = no result shown. Unless noted, calls follow the shape of the dose curve; as a rule, active = well fitted curve in the direction sought with a large enough effect; inconclusive = small, poorly fitted or top-dose-only effect, or another doubt; inactive = no such curve, though single readings can be large; an effect the other way counts as inactive or inconclusive. % is scaled to controls: 0 for no effect and ±100 for the full control effect.

SMILES	RE007 growth inh	HCMV inh	FMDV inh	Giardia FBPA inh	TbPYK inhibitor	Sm TGR block
Cc1ncc(Cc2ccccc2)c(C2CCN(S(=O)(=O)C[C@]34CC[C@H](CC3=O)C4(C)C)CC2)n1	.	.	46%	.	.	.
CN1c2ccccc2C(C)(C)C12C=Nc1c(cc(N3CCOCC3)c3ccccc13)O2 (configuration not stated)	2%	-74*	?	-22%	1%	-1%
COc1ccc(CNCC(O)COc2ccc3[nH]c(=O)ccc3c2)cc1OC (configuration not stated)	.	.	.	.	-6%	.
NC(=O)Nn1c(CCC(=O)O)ccc1-c1ccc(F)cc1	-7%	-93*	-16%	-7%	4%	50µM*
CCN1CCN(c2oc(/C=C/c3ccc(OC)c(OC)c3)nc2C#N)CC1	.	49	-9%	.	15%	-4%
CN(C)CCC(=O)c1ccc2c(c1)OCO2	11µM*	15	-7%	-2%	-12%	0.63µM*
O=C1C=CC(=O)N1N(c1ccccc1)c1ccccc1	.	3	?	-4%	?	2.5µM*
COC1=C(C)C(O)=C(C(=O)/C=C/c2ccccc2)C(=O)C1(C)C	-3%	-77*	-4%	1%	0%	?
COc1ccc(C(C)=O)cc1COc1ccc(-n2cnnn2)cc1	-10%	29	-10%	-4%	4%	20µM*
CCC[C@H]1[C@@H](NS(=O)(=O)c2cc(Cl)cc(Cl)c2)CC[C@@]23CCCN2C(=O)CCC[C@@H]13	.	2	.	.	.	.
CCOC(=O)CSc1n[nH]c(-c2ccco2)n1	-19%	23	-14%	-26%	-2%	-13%
O=C(Nc1cc(C(F)(F)F)ccc1N1CCOCC1)c1ccncc1	6%	1	-6%	.	-2%	.
CCc1ccccc1NC(=O)[C@@H](c1ccccc1)N1Cc2ccccc2C1=O	.	-17	4%	.	-4%	3%
Cc1nc2nc(CNC(=O)OC(C)(C)C)nn2c(C)c1CCC(=O)NCc1ccccc1Cl	.	19	8%	.	4%	-5%
C[C@@H]1CN([C@H](C)CO)C(=O)c2cc(NC(=O)Nc3ccc(C(F)(F)F)cc3)ccc2O[C@H]1CN(C)Cc1ccc(Cl)c(Cl)c1	-4%	-97*	-18%	.	-1%	.
CCC(Sc1nc2ccsc2c(=O)n1Cc1ccc(C(=O)O)cc1)C(=O)Nc1ccc(C)c(Cl)c1 (configuration not stated)	-10%	-26	-27%	.	6%	-6%
COC(=O)c1ccc(C(=O)Nc2nc3cc(N)c(C)cc3s2)cc1	6%	?	5%	2%	1%	0%
Cc1ccc(-c2cc(C(=O)O)c3cc(Br)ccc3n2)o1	.	18	27%	?	10µM*	2µM*
Cc1ccc(OCC(=O)NC(=S)Nc2ccccn2)c(Br)c1	-19%	-63*	16µM*	.	4%	-3%
O=C(CSc1ccc2nc(-c3ccccc3)cn2n1)Nc1cccc(F)c1	.	68	57%	.	-8%	3%
COc1ccc(-c2cn[nH]c2-c2ccc(OCc3ccc(F)cc3)cc2O)cc1OC	3%	?	25µM*	-3%	5%	10%
Cc1cc(Br)ccc1NC(=O)c1sc2ncnc(N3CCN(c4ccccn4)CC3)c2c1C	-9%	2	-29%	12%	1%	2%
C=CCc1ccccc1OCCSc1nc(-c2ccccc2F)nc2cc(=O)[nH]n12	.	-15	-26%	.	2%	0%
O=C(C1=C[C@H](c2ccc(Br)cc2)C[C@H](OCCCCO)O1)N1CCN(Cc2ccc3c(c2)OCO3)CC1	-7%	.	-29%	-9%	3%	-10%
COc1ccc(CCNC(=O)c2ccc(CS(=O)(=O)c3ccc(C)cc3)o2)cc1OC	7%	-28	32µM*	-4%	-2%	-9%
CC(C)C[C@H]1COc2cc(N3CCOCC3)ccc2S(=O)(=O)N1	.	21	.	.	.	.

Screens from PubChem.
